GDH-TPI counter-1 – GDH-TPI coupling enzyme inhibitors, primary screen, artefact control for M. tuberculosis FBA inhibitor project, biochemical, absorbance, full deck. GDH-TPI coupled enzyme counterscreen, NADH absorbance. inhibition, % at 4.8 µM. actives 1.2% (n = 360,000); in the data active = inhibition above about 30%;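 note: 0% = DMSO wells and 100% = wells lacking the enzyme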
BH1578 lux ind – inducers of Vibrio cholerae quorum light production without autoinducers, primary screen, BH1578 luxS cqsA deficient, single point. V. cholerae BH1578 lux reporter, luminescence, 6 h. activation, % at 18.7 µM. actives 0.16% (n = 350,000). AID 588436, 2011; in the data active = activation mostly above about 9.7%, no sharp cut-off
BioA inh – M. tuberculosis BioA enzyme inhibitors, primary screen, biochemical, plate reader, single point, HTS. purified M. tuberculosis BioA enzyme. actives 0.096% (n = 360,000). 7,8-diaminopelargonic acid synthase BioA (Mycobacterium tuberculosis). inhibition, % at 9.99 µM; in the data active = inhibition above about 40%
FBA Mtb inh – Mtb FBA enzyme inhibitors, primary screen, biochemical, fluorescence, strain H37Rv | Fructose-bisphosphate aldolase (Mycobacterium tuberculosis (strain ATCC 25618 / H37Rv)), … | purified M. tuberculosis FBA, fluorescence read-out | inhibition, % at 1 µM | actives 2.3% (n = 360,000) | AID 588726, 2011;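 note: 0% = vehicle and 100% = reference inhibitor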
Target sequence (P9WQA3 whole entry, looked up): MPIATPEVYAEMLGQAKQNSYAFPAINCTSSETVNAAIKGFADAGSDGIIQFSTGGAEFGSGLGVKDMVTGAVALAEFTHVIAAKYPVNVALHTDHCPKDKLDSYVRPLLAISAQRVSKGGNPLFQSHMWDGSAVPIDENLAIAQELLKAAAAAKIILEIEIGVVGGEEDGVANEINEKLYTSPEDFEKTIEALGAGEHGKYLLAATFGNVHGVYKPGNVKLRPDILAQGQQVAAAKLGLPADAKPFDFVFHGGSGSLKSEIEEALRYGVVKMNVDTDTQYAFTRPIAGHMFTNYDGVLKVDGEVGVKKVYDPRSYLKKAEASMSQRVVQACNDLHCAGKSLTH
Mtb FBA confirm – M. tuberculosis aldolase blockers, biochemical, fluorescence, strain H37Rv, confirmation | shares compounds with FBA Mtb inh | purified M. tuberculosis FBA, fluorescence read-out | inhibition, % at 1 µM | actives 78% (n = 5,600) | AID 651616, 2012;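 note: 0% = vehicle wells and 100% = reference inhibitor wells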
GDH-TPI counter-2 – GDH-TPI coupling enzyme inhibitors, artefact control for M. tuberculosis FBA inhibitor project, biochemical, fluorescence, high throughput. GDH-TPI coupled enzyme counterscreen. AID 652141, 2013. actives 81% (n = 5,600). inhibition, % at 1 µM. shares compounds with FBA Mtb inh; in the data active = inhibition above about 10%
GDH-TPI DR – GDH-TPI coupling enzyme inhibitors, dose response, artefact control for M. tuberculosis FBA inhibitor project, biochemical, fluorescence, IC50. shares compounds with FBA Mtb inh. GDH-TPI coupled enzyme assay, artifact counterscreen. IC50, µM. actives 79% (n = 170); call rule not given here
The depositor's hits bear a star. This is a sample that favours compounds with a hit; in the whole collection about 3% have one here. Cut-off read from the data, not from the text of the source, unless noted: active = inhibition above about 27%; inactive = the rest.

O=S(=O)(N[C@H]1CC[C@H](CCn2cc(-c3ccccn3)nn2)O[C@H]1CO)c1cccc(Cl)c1 was read as BioA inh 0.
O=S(=O)(Nc1cccc(-c2cn3cccnc3n2)c1)c1ccccc1 was read as GDH-TPI counter-1 15, BH1578 lux ind 0, BioA inh 1, FBA Mtb inh 75*, Mtb FBA confirm 66* and GDH-TPI counter-2 47*.
Screening COC(=O)c1cccc(NC(=O)c2cnoc2C)c1 returned GDH-TPI counter-1 -2, BH1578 lux ind 0, FBA Mtb inh 31*, Mtb FBA confirm 95* and GDH-TPI counter-2 73*.
For COc1cc2c(cc1O)C[C@H]1c3c(cc(O)c(OC)c3-2)CCN1C the results were GDH-TPI counter-1 4, BH1578 lux ind inactive, BioA inh 0, FBA Mtb inh 47*, Mtb FBA confirm 32* and GDH-TPI counter-2 23*.
For C[C@H]1CN([C@@H](C)CO)C(=O)Cc2cc(NS(C)(=O)=O)ccc2O[C@H]1CN(C)C(=O)Nc1ccc2c(c1)OCO2 the results were BioA inh 0.
`NC(=O)c1ccc(N2CCN(c3ccc(O)cc3)CC2)c([N+](=O)[O-])c1` gave GDH-TPI counter-1 7, BH1578 lux ind 0 and FBA Mtb inh -2.
For O=C(Nc1c(C(=O)O)[nH]c2ccccc12)NC1CCCCC1 the results were GDH-TPI counter-1 3, BH1578 lux ind inactive, BioA inh 0, FBA Mtb inh 35*, Mtb FBA confirm active and GDH-TPI counter-2 174*.
`N#CC1=C(O)CCCn2c1nc1ccccc1c2=O` gave GDH-TPI counter-1 22, BH1578 lux ind 0, BioA inh -2 and FBA Mtb inh 6.
Screening CCOc1ccc2[nH]c3c(NCCN(CC)CC)ncnc3c2c1 returned GDH-TPI counter-1 7, BH1578 lux ind inactive, BioA inh 4 and FBA Mtb inh 21.
`O=C(COc1cc2oc(=O)c3c(c2cc1Cl)CCC3)NCc1ccncc1` gave GDH-TPI counter-1 21, BH1578 lux ind -1 and FBA Mtb inh 7.
Screening CCOc1cc(S(=O)(=O)NCc2ccco2)c(OCC)cc1-n1cnnn1 returned GDH-TPI counter-1 8, BH1578 lux ind -2, FBA Mtb inh 30*, Mtb FBA confirm 63* and GDH-TPI counter-2 45*.
Screening CCc1ccccc1Oc1coc2cc(O)ccc2c1=O returned GDH-TPI counter-1 15, BH1578 lux ind inactive, BioA inh -1, FBA Mtb inh 31*, Mtb FBA confirm 111* and GDH-TPI counter-2 75*.
O=C(C[C@H]1CC[C@@H](NC(=O)Nc2ccc(F)cc2)[C@@H](CO)O1)NCc1cccc(F)c1 was read as BioA inh 4.
COC(=O)c1cc(-c2ccc(OC)cc2F)nc2nc(SC)[nH]c(=O)c12 was read as GDH-TPI counter-1 17, BH1578 lux ind 0, BioA inh 2, FBA Mtb inh 27*, Mtb FBA confirm active and GDH-TPI counter-2 active.
`CC1(C)CC(=O)C2=C(C1)N(CCN1CCOCC1)C1=C(C(=O)CC(C)(C)C1)C2c1ccc(Cl)c([N+](=O)[O-])c1` gave GDH-TPI counter-1 2, BH1578 lux ind inactive and FBA Mtb inh 3.
Screening C=CCn1c(SCC(=O)Nc2ccc(-c3nc4ccc(C)cc4s3)cc2)nnc1-c1ccccc1 returned GDH-TPI counter-1 11, BH1578 lux ind inactive, BioA inh -2, FBA Mtb inh 41*, Mtb FBA confirm active and GDH-TPI counter-2 active.
`COc1ccccc1Oc1coc2cc(OCC(N)=O)ccc2c1=O` gave GDH-TPI counter-1 3, BH1578 lux ind inactive, BioA inh 2 and FBA Mtb inh 1.
Screening COCCCNC(=S)NCCCNc1nc2cc3c(cc2cc1C#N)OCO3 returned GDH-TPI counter-1 12, BH1578 lux ind -4, BioA inh -3, FBA Mtb inh 72*, Mtb FBA confirm 15 and GDH-TPI counter-2 6.
For CO[C@H]1CN(C)C(=O)c2cc(NC(=O)C3CCC3)ccc2OC[C@@H](C)N(Cc2ccncc2)C[C@@H]1C the results were BioA inh -3.
Screening Cc1nc2cc(-c3ccccc3)[nH]n2c(=O)c1C returned GDH-TPI counter-1 6, BH1578 lux ind 0, BioA inh 0, FBA Mtb inh 33*, Mtb FBA confirm 95* and GDH-TPI counter-2 62*.
CSc1nnc(-c2cccn(Cc3cccc(Cl)c3)c2=O)o1 was read as GDH-TPI counter-1 1, BH1578 lux ind inactive, FBA Mtb inh 87*, Mtb FBA confirm active and GDH-TPI counter-2 active.
Cc1cc(=O)oc2cc(OCC(=O)NCCN3CCOCC3)ccc12 was read as GDH-TPI counter-1 2, BH1578 lux ind 5 and FBA Mtb inh 13.
`CC(C)NC(=O)N(C)C[C@H]1Oc2ncc(C#CC3CCCC3)cc2C(=O)N([C@@H](C)CO)C[C@@H]1C` gave BioA inh -2.
For N#Cc1cnn2c3c(cnc12)C(=O)N1CCc2ccccc2C1C3 (centres undefined) the results were GDH-TPI counter-1 -6, BH1578 lux ind 0, FBA Mtb inh 27*, Mtb FBA confirm 87* and GDH-TPI counter-2 64*.
`O=C(CN1CCCCC1)Nc1c2c(nc3ccccc13)N(c1ccccc1)CC2` gave GDH-TPI counter-1 3, BH1578 lux ind -3, FBA Mtb inh 80*, Mtb FBA confirm 152* and GDH-TPI counter-2 125*.
`CCc1cc2c(=O)c(Oc3ccccc3F)c(C)oc2c(CN(C)C)c1O` gave GDH-TPI counter-1 0, BH1578 lux ind 0, BioA inh 2 and FBA Mtb inh 27.
For CCCN1[C@@H]2c3ccc(C4=CCCC4)c(=O)n3C[C@@H]2[C@@H](CO)[C@@H]1C(=O)NC1Cc2ccccc2C1 the results were BioA inh -1.
C[C@H]1CCCCO[C@H](CN(C)C(=O)CCC(F)(F)F)[C@@H](C)CN([C@@H](C)CO)C(=O)c2cc(NS(=O)(=O)c3cn(C)cn3)ccc2O1 was read as BioA inh -1.
Oc1ccc(-c2nc3ccccn3c2NCc2ccco2)cc1 was read as GDH-TPI counter-1 12, BH1578 lux ind 0, BioA inh 0, FBA Mtb inh 52*, Mtb FBA confirm 70* and GDH-TPI counter-2 55*.
`Nc1[nH]nc2nc3ccccc3cc12` gave GDH-TPI counter-1 1, BH1578 lux ind 0, BioA inh 0 and FBA Mtb inh -6.

High-throughput results deposited in PubChem BioAssay by several laboratories.
